# NALP1 yeast inh: NALP1 inhibition. S. cerevisiae NALP1/ASC/caspase-1 growth, X-gal OD620, 72 h. inhibition, % at 10 µM. hit rate 0.61% among 280,000. AID 2071; in the data active = inhibition mostly above about 24%, no sharp cut-off; inactive = mostly below about 32%
# NALP3 yeast inh: inhibitors of NALP3 inflammasome in yeast | inhibition, % at 10 µM | hit rate 0.39% among 330,000 | Yeast reconstituted NLRP3/ASC/caspase-1, beta-gal luminescence, 24 h | AID 2825;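 active = inhibition of 50% or more; inactive = inhibition below 50%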;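 also: plate controls were induced DMSO wells for no effect and uninduced yeast grown without galactose for full effect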
# tim23-1 inh: tim23-1 yeast growth inhibition. S. cerevisiae tim23-1 growth, BacTiter-Glo luminescence, 24 h. inhibition, % at 20 µM. hit rate 1.3% among 330,000;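 active = growth inhibition of the mutant yeast at or above 50%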;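 also: temperature-sensitive mutant grown at 25 °C; plate controls were DMSO-treated mutant yeast for no effect and medium wells lacking yeast for full effect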
# tim10-1 inh: inhibits growth of tim10-1 mutant yeast; S. cerevisiae tim10-1 ts strain growth, BacTiter-Glo, 24 h; inhibition, % at 20 µM; hit rate 2.2% among 330,000; AID 463190;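 active = inhibition of at least 40%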;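 also: mutant grown at 25 °C; 0% = DMSO wells with yeast and 100% = wells holding no yeast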
# PfHsp90 yeast 2: growth inhibition of yeast expressing Plasmodium Hsp90. hit rate 0.32% among 310,000. S. cerevisiae expressing PfHsp90, BacTiter-Glo ATP, 48 h; yeast lacking PDR1 and PDR3 efflux regulators. inhibition, % at 9.4 µM;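 active = every replicate shows inhibition above about 80%, whatever the replicate mean, limit read from the data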;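 also: 0% = DMSO neutral controls and 100% = 20 µM radicicol positive controls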
# TIM10 inh: inhibits growth of TIM10 yeast strain | S. cerevisiae TIM10 strain growth, BacTiter-Glo luminescence, 24 h | inhibition, % at 10 µM | hit rate 1.4% among 330,000;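 active = inhibition of 40% or more at the single tested concentration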;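 also: wild-type TIM10 isogenic control strain grown at permissive 25 °C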
# tim10-1 confirm: tim10-1 yeast growth inhibition, confirmed | shares compounds with tim10-1 inh | S. cerevisiae tim10-1 ts strain growth, BacTiter-Glo, 24 h | inhibition, % at 20 µM | hit rate 56% among 7,400 | AID 463213;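 active = inhibition of yeast growth at or above a set limit in either of two repeat tests at 20 µM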;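 also: tim10-1 mutant grown at permissive 25 °C to find synthetic lethal compounds; 0% = DMSO yeast wells and 100% = medium wells without yeast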
# TIM10 conf: confirmation of TIM10 yeast growth inhibitors. S. cerevisiae tim10 strain growth, BacTiter-Glo luminescence, 24 h. inhibition, % at 10 µM. shares compounds with TIM10 inh. hit rate 63% among 4,600;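 active = inhibition of yeast growth at or above a set limit in either of two replicates at 10 µM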;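 also: this counterscreen used the strain with wild-type TIM10; 0% = yeast with DMSO and 100% = medium wells lacking yeast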
# Numbers without * were called inactive; · = not tested or not shown. Most compounds without a hit are left out; they make up all but 4.2% or so of the library.
SMILES,NALP1 yeast inh,NALP3 yeast inh,tim23-1 inh,tim10-1 inh,PfHsp90 yeast 2,TIM10 inh,tim10-1 confirm,TIM10 conf
N/C(=N\OC(=O)CCCOc1ccc(Cl)cc1Cl)c1ccncc1,4,11,6,54*,15,43*,30*,4
O=C(CC1SC(=O)NC1=O)Nc1ccc(Cl)cc1 (centres undefined),-9,7,19,37,33,33,·,·
c1ccc(-c2nnc(-c3ccccn3)nc2NC2CCCCC2)cc1,19,5,17,47*,103*,67*,36*,63*
COc1ccc(C(=O)O/N=C(\N)Cc2ccc([N+](=O)[O-])cc2)c(OC)c1,13,-2,40,75*,4,51*,84*,57*
Cc1cc(=O)oc2c(O)c(O)ccc12,·,·,·,·,-17,·,·,·
Cc1nn(-c2ccccc2)c(Cl)c1/C=C/C(=O)c1ccccc1,-26,2,-4,41*,-16,46*,48*,40*
CC(=O)Nc1ccc(NC(=O)CCC(=O)Oc2ccc(C)cc2)cc1,15,29,-2,7,-22,2,·,·
O=c1[nH]c(/C=C/c2ccccc2Cl)nc2ccccc12,6,22,15,24,1,24,·,·
CCOc1ccc(C(=O)CCC(=O)Nc2cccc(S(=O)(=O)N3CCCCC3)c2)cc1,·,4,11,12,-6,8,·,·
CC(OC(=O)c1ccc(Cl)nc1)C(=O)N1CCc2ccccc21 (centres undefined),·,17,-14,-31,-23,-38,·,·
Fc1ccc(-c2cc(-c3ccccc3)nc(-n3cccn3)n2)cc1,-9,7,42,51*,15,59*,46*,46*
OCC1(Cc2ccccc2)CCN(Cc2cnc(-c3cccc4ccccc34)nc2)CC1,10,21,-57,-76,-13,-22,·,·
Cc1ccccc1S(=O)(=O)c1c(C)cc(C)n(C(C)C)c1=O,-12,-15,41,41*,-18,52*,34*,-30
FC(F)(F)c1nnc(Nc2ccc(Cl)cc2)s1,·,-10,20,26,-15,-9,·,·
CCc1nccn1S(=O)(=O)c1ccccc1[N+](=O)[O-],15,6,42,50*,-6,44*,62*,57*
Nc1nnnn1-c1cccc([N+](=O)[O-])c1,·,·,·,·,5,·,·,·
CCc1ccc(C(=O)CN(C#N)c2nc(C)cc(C)n2)cc1,-4,9,35,42*,9,48*,15,-36
Cc1nc(Nc2ccc(Cl)c(Cl)c2)sc1C(=O)Nc1ccccc1,32,38,36,59*,-33,53*,32*,69*
N/C(Cc1cccc2ccccc12)=N\OC(=O)c1ccc2c(c1)OCO2,11,-8,20,48*,12,60*,39*,32*
Cc1ccc(CNC(=O)/C(C#N)=C\c2ccc(N(C)C)cc2)cc1,0,9,20,45*,·,45*,29,17
O=C(Nc1ccccc1N1CCOCC1)c1ccco1,-2,-21,-1,-5,-10,11,·,·
COC(=O)CNC(c1ccccc1)c1cc(Br)ccc1NC(=O)CCN1CCOCC1 (centres undefined),·,26,34,51*,-53,51*,42*,57*
Cc1ccc([N+](=O)[O-])cc1-c1[nH]c(-c2ccc(O)c(O)c2)nc1-c1ccccc1,-1,4,-10,28,·,9,·,·
CN(C)c1ccc(Nc2nc(N)c3ccccc3n2)cc1,6,19,43,55*,60,44*,50*,36*
O=C(O)c1c2c(nc3ccc(S(=O)(=O)N4CCC(C(=O)NC5CCCCCC5)CC4)cc13)CCCC2,-12,14,1,-2,5,-8,·,·

# Compound activity as filed in PubChem BioAssay.
